Where “and” joins values, the source holds several entries; their conditions need not be identical. Equal values may be shown once. Records with an inconclusive call do not appear. Calls of active or inactive are those of the source. Unless noted, calls follow the shape of the dose curve; as a rule, active = well fitted curve in the direction sought with a large enough effect; inconclusive = small, poorly fitted or top-dose-only effect, or another doubt; inactive = no such curve, though single readings can be large; an effect the other way counts as inactive or inconclusive.
What was measured:
[1] = S16 Schwann cell viability assay (CellTiter-Glo assay) (AID 624031);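 also: cellular ATP luminescence as a viability measure; series mostly up to about 58 µM; plate controls were DMSO-treated cells for no effect and cell-free wells for full effect; nearly all actives have a fitted effect of over 70% in size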
How it was run: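 Luminescent ATP read-out (CellTiter-Glo) after 24 h compound exposure of native S16 rat Schwann cells at 37 °C. Signals were normalized between cell-free wells and DMSO-treated cells, set as 0% activity.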

[2] = S16 Schwann cell PMP22 intronic element firefly luciferase assay (AID 624032);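 also: series mostly up to about 58 µM; plate controls were DMSO for no effect and PTC124 positive control mean for full effect; nearly all actives have a fitted effect of over 30% in size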
How it was run: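 Rat S16 Schwann cells stably carrying a PMP22 intronic element-driven Fluc reporter were seeded overnight, then exposed to compounds for 24 h at 37 °C. Luminescence was normalized to PTC124 (positive control) and DMSO (0% activity).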

[3] = S16 Schwann cell PMP22 intronic element beta-lactamase assay (AID 624044; calls by dose curve;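 also: 0% = DMSO and -100% = potassium clavulanate positive control; nearly all actives have a fitted effect of over 15% in size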)
How it was run: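 Rat S16 Schwann cells with beta-Lac driven by a PMP22 intronic element, compound-treated 24 h at 37 °C. LiveBLAzer FRET B/G read: 460 nm normalized to potassium clavulanate vs DMSO; 535 nm FRET as viability; concentration-effect curves classified.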

[4] = qHTS Assay for Identifying Gametocytocidal Compounds (AID 743244);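 also: % is scaled to controls: 0 for no effect and ±100 for the full control effect; actives lower the fluorescent signal which means gametocytes are killed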; settings: P. falciparum 3D7 stage III-V gametocytes, alamarBlue, 72 h; max response: stronger effect = lower value
How it was run: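 In this qHTS viability screen, late-stage 3D7 gametocytes are incubated with compound for 72 h, then with alamarBlue for 24 h; reduced resorufin fluorescence marks killing.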

[5] = qHTS assay for small molecule agonists of the antioxidant response element (ARE) signaling pathway (AID 651741; active = well fitted activation curve with a large enough effect in the signal ratio; the % refers to the signal ratio; also: % of control where 0% means no effect)
How it was run: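 ARE-bla HepG2 cells (beta-lactamase reporter under ARE control) were plated at 2,000 cells/well, preincubated 5 h at 37 C/5% CO2, then treated with DMSO-dissolved compounds for 16 h at 37 C; LiveBLAzer B/G FRET substrate added, fluorescence read after 2 h at room temperature.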

[6] = qHTS assay for small molecule activators of the nuclear factor-kappa B (NF-kB) signaling pathway (AID 651749; active = well fitted activation curve with a large enough effect in the signal ratio; the % refers to the signal ratio; also: series mostly up to about 77 µM; % of control where 0% means no effect); settings: NF-kB-bla ME-180 cells, beta-lactamase FRET ratio, 16 h; stronger effect = higher value
How it was run: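 ME-180 cells stably carrying a beta-lactamase reporter under an NF-kB response element were exposed to compound or DMSO vehicle for 16 hr at 37C, 5% CO2. Pathway activation was read by FRET, since reporter expression disrupts FRET.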

[7] = qHTS assay for small molecule disruptors of the mitochondrial membrane potential - 1 hr assay (AID 651754; calls by dose curve; also: % is scaled to controls: 0 for no effect and ±100 for the full control effect; nearly all actives have a fitted effect of over 35% in size)
How it was run: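 HepG2 cells, attached overnight at 37C, were exposed to compound or DMSO vehicle for 1 hr at 37C, 5% CO2, then stained with Mito-MPS dye for 30 min. Red aggregate versus green monomer fluorescence reports membrane potential.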

[8] = qHTS assay for small molecule disruptors of the mitochondrial membrane potential - 5 hr assay (AID 651755; calls by dose curve; also: % is scaled to controls: 0 for no effect and ±100 for the full control effect; nearly all actives have a fitted effect of over 40% in size)
How it was run: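 HepG2 cells, attached overnight at 37C, were exposed to compound or DMSO for 5 hr at 37C, 5% CO2. Mito-MPS dye was then added for 30 min, and fluorescence read at 490/535 nm (monomers) and 540/590 nm (aggregates).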

[9] = target: Tumor necrosis factor (Homo sapiens) (UniProt P01375); experiment: qHTS assay to identify small molecules that stimulate Tumor Necrosis Factor-alpha (TNF-alpha) secretion (AID 651757; active = well fitted curve in the direction sought with a large enough effect in the signal ratio; the % refers to the signal ratio; also: 0% is about no effect)
How it was run: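 THP-1 cells were exposed to compounds for 17 hrs at 37 C, after which secreted TNF-alpha was measured by homogeneous HTRF (TR-FRET) using cryptate- and XL665-labeled anti-TNF-alpha antibodies, read after 3 hr at room temperature.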

[10] = qHTS assay for environmental chemicals that activate the Aryl hydrocarbon Receptor (AhR) signaling pathway (AID 651777); settings: 1A2-DRE human hepatoma cells, luciferase, 24 h; stronger effect = higher value; also: % of control where 0% means no effect; nearly all actives have a fitted effect of over 15% in size
How it was run: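 1A2-DRE human hepatoma reporter line; 1,200 cells/well; cmpd or DMSO 24 h, 37 C/5% CO2; One-Glo 30 min RT; luciferase lum.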

[11] = target: Peroxisome proliferator-activated receptor alpha (Homo sapiens) (UniProt Q07869); experiment: qHTS assay for small molecule agonists of the peroxisome proliferator-activated receptor alpha (PPARalpha) signaling pathway (AID 651778); settings: PathHunter PPARalpha complementation, chemiluminescence, 6 h; stronger effect = higher value; also: % of control where 0% means no effect
How it was run: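 Cells plated at 2,000/well and held overnight at 37 C, 5% CO2, then compound added by pin tool for 6 hr; after PathHunter detection reagent and 60 min at room temperature, chemiluminescence from enzyme complementation was read.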

[12] = target: Nuclear receptor ROR-gamma (Homo sapiens) (UniProt P51449); experiment: qHTS assay for small molecule antagonists of the retinoid-related orphan receptor gamma (ROR-gamma) signaling pathway (AID 651802); also: series mostly up to about 92 µM; % is scaled to controls: 0 for no effect and ±100 for the full control effect; nearly all actives have a fitted effect of over 60% in size
How it was run: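 CHO cells carrying TET-inducible ROR-gamma and an ROR response element–luciferase reporter were exposed to compound, then induced with doxycycline. After 16hr at 37C, luminescence was read; lower signal indicates antagonism.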

[13] = qHTS assay for small molecule agonists of the antioxidant response element (ARE) signaling pathway measured by Nrf2-dependant transcriptional activity (AID 720636; active = well fitted curve in the direction sought with a large enough effect in the repeat runs; an effect the other way counts as inactive or inconclusive;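 also: HepG2 cells with an ARE-driven luciferase reporter; % of control where 0% means no effect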)
How it was run: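 Cells: ARE-luc HepG2 with Nrf2-responsive luciferase. Medium contained 1% dialyzed FBS. Compound exposure lasted 16 hr at 37 C and 5% CO2, followed by ONE-Glo luciferase detection.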

[14] = qHTS assay for small molecule agonists of the antioxidant response element (ARE) signaling pathway measured by Nrf2-dependant transcriptional activity - cell viability counter screen (AID 720653; active = well fitted curve in the direction sought with a large enough effect in the repeat runs; an effect the other way counts as inactive or inconclusive; also: % is scaled to controls: 0 for no effect and ±100 for the full control effect); settings: ARE-bla HepG2 viability, CellTiter-Glo ATP luminescence, 16 h; stronger effect = lower value
How it was run: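 ARE-bla HepG2 cells (2,000/well) rested 5 hrs at 37C/5% CO2, then exposed to compounds in DMSO for 16 hrs. Viability was read in the same wells as intracellular ATP by luminescence, 30 min at room temperature after reagent addition.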

[15] = qHTS assay for cell viability of HEK293 cells (AID 743288); settings: ATP luminescence (CellTiter-Glo), 18 h, stronger effect = lower value; also: % is scaled to controls: 0 for no effect and ±100 for the full control effect; nearly all actives have a fitted effect of over 50% in size
How it was run: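 The Tox21 protocol used parental HEK293 cells treated for 18 h at 37 C with compounds delivered by pintool; ATP-coupled luminescence after 30 min at room temperature gave viability.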

[16] = qHTS assay for cell viability of the p53RE-bla HCT-116 cell line (AID 743292); also: % is scaled to controls: 0 for no effect and ±100 for the full control effect; nearly all actives have a fitted effect of over 55% in size
How it was run: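 HCT-116 p53RE-bla cells seeded 4,000/well; 5 h at 37 C; compound (DMSO) added; 16 h at 37 C; CellTiter-Glo added, 30 min RT; luminescence read.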

[17] = qHTS assay for small molecule activators of the p53 signaling pathway (AID 651743; active = well fitted activation curve with a large enough effect in the signal ratio, not every such curve was filed as active; the % refers to the signal ratio; also: series mostly up to about 92 µM; % of control where 0% means no effect); settings: HCT-116 p53RE-bla, beta-lactamase FRET ratio, 16 h; stronger effect = higher value
How it was run: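 p53RE-bla HCT-116 cells with a stably integrated beta-lactamase reporter under p53 response elements were plated, rested 5 hours at 37 C/5% CO2, then exposed to compounds in DMSO for 16 hours at 37 C. LiveBLAzer B/G FRET substrate was read after 2 hours at room temperature.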

Chain of Peroxisome proliferator-activated receptor alpha (Homo sapiens) (Q07869 whole entry, looked up): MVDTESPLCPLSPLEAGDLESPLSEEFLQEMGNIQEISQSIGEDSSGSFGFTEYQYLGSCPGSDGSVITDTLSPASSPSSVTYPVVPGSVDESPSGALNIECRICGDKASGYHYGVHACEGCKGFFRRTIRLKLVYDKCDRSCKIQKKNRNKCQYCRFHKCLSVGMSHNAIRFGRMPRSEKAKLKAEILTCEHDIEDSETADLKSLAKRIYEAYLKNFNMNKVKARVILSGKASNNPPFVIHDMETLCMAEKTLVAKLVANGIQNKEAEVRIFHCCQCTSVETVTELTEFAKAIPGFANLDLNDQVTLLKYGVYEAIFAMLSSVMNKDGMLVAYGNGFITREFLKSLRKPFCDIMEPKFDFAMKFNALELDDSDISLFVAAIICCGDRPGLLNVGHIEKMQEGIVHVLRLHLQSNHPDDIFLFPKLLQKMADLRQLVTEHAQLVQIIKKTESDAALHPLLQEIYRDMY
Chain of Tumor necrosis factor (Homo sapiens) (P01375 whole entry, looked up): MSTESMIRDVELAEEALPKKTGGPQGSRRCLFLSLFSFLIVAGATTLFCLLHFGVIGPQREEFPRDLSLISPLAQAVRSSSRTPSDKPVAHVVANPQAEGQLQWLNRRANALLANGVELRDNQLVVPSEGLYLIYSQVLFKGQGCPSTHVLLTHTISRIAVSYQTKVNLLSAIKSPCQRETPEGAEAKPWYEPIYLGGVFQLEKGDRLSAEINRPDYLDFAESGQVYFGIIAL
Chain of Nuclear receptor ROR-gamma (Homo sapiens) (P51449 whole entry, looked up): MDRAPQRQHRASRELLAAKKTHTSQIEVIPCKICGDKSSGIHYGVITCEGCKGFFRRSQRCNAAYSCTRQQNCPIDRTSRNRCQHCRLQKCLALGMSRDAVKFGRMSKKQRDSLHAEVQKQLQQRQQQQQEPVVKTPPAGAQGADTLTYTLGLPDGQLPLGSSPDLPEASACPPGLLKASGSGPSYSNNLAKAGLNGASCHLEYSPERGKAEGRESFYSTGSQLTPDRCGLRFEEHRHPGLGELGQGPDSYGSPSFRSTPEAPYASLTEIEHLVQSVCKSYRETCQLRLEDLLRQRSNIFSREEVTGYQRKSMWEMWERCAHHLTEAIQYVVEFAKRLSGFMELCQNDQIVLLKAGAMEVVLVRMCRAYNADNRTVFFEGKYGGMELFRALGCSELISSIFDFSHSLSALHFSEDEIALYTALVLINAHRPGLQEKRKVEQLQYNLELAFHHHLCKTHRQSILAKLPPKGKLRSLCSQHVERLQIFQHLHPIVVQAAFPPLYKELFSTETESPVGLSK

CCCNC(C)(C)COC(=O)c1ccccc1
inactive: outcome [1] | Potency [2] | outcome [3] | max response [4] 5.84%

C[C@@H](N)C(=O)O
inactive: outcome [1] | Potency [2] | outcome [3] | max response [4] -2.49%

NC(N)=NCCN1CCCCCCC1
inactive: outcome [1] | Potency [2] | outcome [3] | max response [4] 21%

CC(=O)SC[C@@H](Cc1ccccc1)C(=O)NCC(=O)OCc1ccccc1
inactive: outcome [1] | Potency [2] | outcome [3] | max response [4] 3.78%

O=C(Cn1ccnc1[N+](=O)[O-])NCc1ccccc1
inactive: outcome [1] | Potency [2] | outcome [3] | max response [4] -2.89%

CC(=O)Nc1ccc(OCCOCCOc2ccc(NC(C)=O)cc2)cc1
inactive: outcome [1] | Potency [2] | outcome [3] | max response [4] 1.8%

Cc1c(N(C)C)c(=O)n(-c2ccccc2)n1C
inactive: outcome [1] | Potency [2] | outcome [3] | Potency [5] | activation [6] 1.01% and 2.73% | Potency [7] | Potency [8] | outcome [9] | activation [10] -1.03% and 1.07% | max response [11] -3.72% and 2.35% | outcome [12] | outcome [13] | max response [14] -0.437% and -7.96% | max response [4] -4.29% | max response [15] 1.77% and -15.3% | outcome [16]

CC(C)=CCC/C(C)=C/CO
inactive: outcome [1] | Potency [2] | outcome [3] | Potency [5] | activation [17] -2.29% | activation [6] -0.602% | activation [10] -0.426% | max response [11] -2.93% | outcome [13] | max response [14] 4.56% | max response [4] 19.8% | max response [15] 0.933% | outcome [16]

CC1CC(OC(=O)c2ccccc2O)CC(C)(C)C1 (stereo not given)
inactive: outcome [1] | Potency [2] | outcome [3] | activation [17] -6.41% | activation [6] -1.08% | Potency [7] | Potency [8] | outcome [9] | activation [10] 2.34% | max response [11] -1.84% | outcome [13] | max response [14] 0.684% | max response [4] -1.2% | max response [15] -5.44% | outcome [16]

CC(C)C[C@@H](N)C(=O)O
inactive: outcome [1] | Potency [2] | outcome [3] | max response [4] -9.37%

O=C1c2ccccc2C(=O)C1c1ccc(Br)cc1
inactive: outcome [1] | Potency [2] | outcome [3] | max response [4] -7.34%

Cc1ccccc1N=Nc1ccc(N=Nc2c(O)ccc3ccccc23)c(C)c1
inactive: outcome [1] | Potency [2] | outcome [3] | max response [4] 7.02%

From PubChem BioAssay (NCATS)
